# According to PubChem BioAssay (NCATS):
# Results filed as inconclusive are left out. A call without a number means that no potency is given here. Calls of active or inactive are those of the source. Unless noted, calls come from the whole dose curve; as a rule, active = well fitted curve in the direction sought with a large enough effect; inconclusive = small, poorly fitted or top-dose-only effect, or another doubt; inactive = no such curve, though single readings can be large; an effect the other way counts as inactive or inconclusive.
# Legend:
# [1] = test system: HaCat; assay: Cytotoxic Profiling of Annotated Libraries Using Quantitative High-Throughput Screening (AID 1296008); conditions: Five cell lines viability, CellTiter-Glo ATP luminescence, 48-72 h; max response: stronger effect = lower value; note: nearly all actives have a fitted effect of over 60% in size; note: potency is the fitted concentration of half-maximal effect
# Procedure, shortened: (§1)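 Cytotoxicity was measured as CellTiter-Glo ATP luminescence, read after 10 min at room temperature. Compound treatment of the cells lasted 48 or 72 hr at 37 degrees Celsius in a qHTS format.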
# [2] = test system: SKOV3; assay: Primary qHTS to identify gynecologic anti-cancer compounds using libraries of approved drugs and bioactive compounds (AID 1345084); conditions: Gynecologic cancer cell panel viability, ATPlite luminescence, 48 h; series mostly up to 57.5 µM; note: nearly all actives have a fitted effect of over 55% in size; note: potency is the fitted concentration of half-maximal effect
# Procedure, shortened: (§2)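 In this quantitative HTS, cell killing is estimated from loss of ATP-dependent luciferase light. Cells see five compound concentrations over a 48 h exposure.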
# [3] = molecular target: Cytochrome P450 2D6 (Homo sapiens) (UniProt P10635); assay: Cytochrome P450 family 2 subfamily D member 6 (CYP2D6) small molecule antagonists: luciferase biochemical (cell-free) qHTS assay (AID 1645840; active = well fitted curve in the direction sought with a large enough effect in the repeat runs; an effect the other way counts as inactive or inconclusive; note: potency is the fitted concentration of half-maximal effect; nearly all actives have a fitted effect of over 55% in size)
# Procedure, shortened: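 P450-Glo luminescent screen: recombinant CYP2D6 enzyme–proluciferin substrate mix preincubated with compound 10 min at room temperature, then NADPH regeneration added for 1 h at room temperature. Detection reagent added for 20 min; luciferin light read as relative luminescence units.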
# [4] = molecular target: Cytochrome P450 2C9 (Homo sapiens) (UniProt P11712); assay: Cytochrome P450 family 2 subfamily C member 9 (CYP2C9) small molecule antagonists: luciferase biochemical (cell-free) qHTS assay (AID 1645842; active = well fitted curve in the direction sought with a large enough effect in the repeat runs; an effect the other way counts as inactive or inconclusive; note: nearly all actives have a fitted effect of over 55% in size; note: potency is the fitted concentration of half-maximal effect)
# Procedure, shortened: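 Luminescence, after 20 min with luciferin detection reagent, reflected CYP2C9 turnover during a 1 h NADPH-driven reaction at 37C. Enzyme-substrate mix contained 0.4% bovine serum albumin and was preincubated with compound 10 min at room temperature.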
# [5] = test system: NIH3T3; assay: Cytotoxic Profiling of Annotated Libraries Using Quantitative High-Throughput Screening (AID 1296008); conditions: Five cell lines viability, CellTiter-Glo ATP luminescence, 48-72 h; max response: stronger effect = lower value; note: nearly all actives have a fitted effect of over 60% in size; note: potency is the fitted concentration of half-maximal effect
# Procedure, shortened: as §1
# [6] = test system: CRL-7250; assay: as above; conditions: Five cell lines viability, CellTiter-Glo ATP luminescence, 48-72 h; max response: stronger effect = lower value
# Procedure, shortened: as §1
# [7] = test system: CAOV3; assay: Primary qHTS to identify gynecologic anti-cancer compounds using libraries of approved drugs and bioactive compounds (AID 1345084); conditions: Gynecologic cancer cell panel viability, ATPlite luminescence, 48 h; series mostly up to 57.5 µM; note: nearly all actives have a fitted effect of over 55% in size; note: potency is the fitted concentration of half-maximal effect
# Procedure, shortened: as §2
# [8] = P-glycoprotein substrates identified in KB-8-5-11 adenocarcinoma cell line, qHTS therapeutic library screen (AID 1346987); note: nearly all actives have a fitted effect of over 65% in size; note: potency is the fitted concentration of half-maximal effect
# Procedure, shortened: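 KB-8-5-11, a colchicine-selected P-gp-overexpressing KB-3-1 subline, was grown without colchicine for the assay. Cells were seeded at 500 cells/well, dosed in concentration-response and incubated 72 h at 37 degree C, 5% CO2. Viability was read by CellTiter-Glo luminescence.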
# [9] = test system: Zika virus NS2B-NS3 protease (unlinked complex); assay: Primary screen GU Rhodamine qHTS for Zika virus inhibitors: Unlinked NS2B-NS3 protease assay (AID 1347159); note: nearly all actives have a fitted effect of over 60% in size
# Procedure, shortened: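 Percent inhibition derives from the 15-min fluorescence change (ex 480, em 540 nm), normalized to no-enzyme and no-inhibitor wells. Reactions contained 25 nM NS2B-NS3 complex and 1.5 microM substrate in 10 mM Tris-HCl pH 8.0.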
# [10] = molecular target: Catechol O-methyltransferase (Homo sapiens) (UniProt P21964); assay: Confirmatory Screen for Target Class Profiling of Small Molecule Inhibitors of Methyltransferases (AID 1745852; calls by dose curve; note: potency is the fitted concentration of half-maximal effect); conditions: MTase-Glo luminescence, SAH detection, recombinant enzyme; measured here: COMT max response; stronger effect = lower value
# [11] = molecular target: Guanidinoacetate N-methyltransferase (Homo sapiens) (UniProt Q14353); assay: as above; conditions: activity change, negative = inhibition: at 57.3 µM (top of the series) unless noted
# [12] = molecular target: Nicotinamide N-methyltransferase (Homo sapiens) (UniProt P40261); assay: as above; conditions: MTase-Glo luminescence, SAH detection, recombinant enzyme; measured here: NNMT max response; stronger effect = lower value
# [13] = molecular target: Phenylethanolamine N-methyltransferase (Homo sapiens) (UniProt P11086); assay: as above; conditions: MTase-Glo luminescence, SAH detection, recombinant enzyme; measured here: PNMT max response; stronger effect = lower value
# [14] = qHTS drug screen for cell cycle checkpoint inhibitors in PARPi-resistant BRCA-mutant ovarian cancer cell lines. (AID 1963452; calls by dose curve); conditions: PEO1/OlaR viability, CellTiter-Glo luminescence, 96 h, stronger effect = lower value
# Procedure, shortened: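 PEO1, PEO4 and PEO1/OlaR ovarian cancer cells, 600 per well, exposed 96 h at 37C to a dilution series. Viability read by CellTiter-Glo luminescence, normalized to DMSO and empty wells; activity summarized as Z-AUC.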
# [15] = Confirmatory screen NINDS Rhodamine qHTS for Zika virus inhibitors (AID 1347161); note: potency is the fitted concentration of half-maximal effect; nearly all actives have a fitted effect of over 60% in size
# Procedure, shortened: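 Aprotinin served as in-plate control. Conditions: 25 nM linked NS2B-NS3, pH 8.0 Tris buffer, titrated compounds, 15 min preincubation and 15 min reaction with 1.5 microM Rhod110 substrate at room temperature.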
# Chain of Cytochrome P450 2D6 (Homo sapiens) (P10635 whole entry, looked up): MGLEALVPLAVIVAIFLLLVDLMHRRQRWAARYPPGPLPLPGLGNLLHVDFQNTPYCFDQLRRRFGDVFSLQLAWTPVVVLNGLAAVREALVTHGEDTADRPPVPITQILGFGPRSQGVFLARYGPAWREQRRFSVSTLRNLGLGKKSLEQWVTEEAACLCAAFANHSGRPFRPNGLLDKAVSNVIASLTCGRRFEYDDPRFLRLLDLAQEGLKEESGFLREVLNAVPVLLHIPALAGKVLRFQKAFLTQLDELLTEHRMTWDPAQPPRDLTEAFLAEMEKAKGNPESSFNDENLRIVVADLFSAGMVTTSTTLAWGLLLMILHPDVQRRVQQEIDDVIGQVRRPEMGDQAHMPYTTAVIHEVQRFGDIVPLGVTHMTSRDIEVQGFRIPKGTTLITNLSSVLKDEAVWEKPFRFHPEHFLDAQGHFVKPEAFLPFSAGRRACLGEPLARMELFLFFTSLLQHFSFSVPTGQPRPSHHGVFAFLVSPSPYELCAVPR
# Chain of Cytochrome P450 2C9 (Homo sapiens) (P11712 whole entry, looked up): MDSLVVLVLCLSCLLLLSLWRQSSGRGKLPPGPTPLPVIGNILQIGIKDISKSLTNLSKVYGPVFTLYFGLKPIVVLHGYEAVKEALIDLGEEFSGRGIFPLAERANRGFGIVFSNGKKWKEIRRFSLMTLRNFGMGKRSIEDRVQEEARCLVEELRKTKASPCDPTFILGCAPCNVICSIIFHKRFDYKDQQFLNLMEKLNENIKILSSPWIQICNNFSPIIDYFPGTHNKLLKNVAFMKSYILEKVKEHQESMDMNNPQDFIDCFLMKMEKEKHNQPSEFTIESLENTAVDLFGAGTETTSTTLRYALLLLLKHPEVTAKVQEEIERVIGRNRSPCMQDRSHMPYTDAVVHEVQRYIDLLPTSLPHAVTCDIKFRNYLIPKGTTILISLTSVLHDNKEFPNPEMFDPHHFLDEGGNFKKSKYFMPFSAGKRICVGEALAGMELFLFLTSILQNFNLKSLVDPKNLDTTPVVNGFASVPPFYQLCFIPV
# Chain of Phenylethanolamine N-methyltransferase (Homo sapiens) (P11086 whole entry, looked up): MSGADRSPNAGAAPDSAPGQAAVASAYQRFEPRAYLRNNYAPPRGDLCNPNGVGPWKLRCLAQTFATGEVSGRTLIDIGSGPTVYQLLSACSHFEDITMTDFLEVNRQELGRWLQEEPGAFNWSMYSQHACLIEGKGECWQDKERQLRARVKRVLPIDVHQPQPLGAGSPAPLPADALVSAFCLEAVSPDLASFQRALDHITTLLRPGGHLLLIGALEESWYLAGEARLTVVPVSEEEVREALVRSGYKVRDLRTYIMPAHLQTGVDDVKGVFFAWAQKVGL
# Chain of Catechol O-methyltransferase (Homo sapiens) (P21964 whole entry, looked up): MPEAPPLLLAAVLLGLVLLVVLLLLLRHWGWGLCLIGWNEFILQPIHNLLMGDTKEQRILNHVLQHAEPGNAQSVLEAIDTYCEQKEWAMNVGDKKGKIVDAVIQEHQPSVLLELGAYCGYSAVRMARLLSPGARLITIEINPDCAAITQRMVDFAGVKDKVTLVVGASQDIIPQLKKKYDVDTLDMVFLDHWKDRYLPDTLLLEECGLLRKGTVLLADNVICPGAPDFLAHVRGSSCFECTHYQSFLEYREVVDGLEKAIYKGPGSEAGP
# Chain of Nicotinamide N-methyltransferase (Homo sapiens) (P40261 whole entry, looked up): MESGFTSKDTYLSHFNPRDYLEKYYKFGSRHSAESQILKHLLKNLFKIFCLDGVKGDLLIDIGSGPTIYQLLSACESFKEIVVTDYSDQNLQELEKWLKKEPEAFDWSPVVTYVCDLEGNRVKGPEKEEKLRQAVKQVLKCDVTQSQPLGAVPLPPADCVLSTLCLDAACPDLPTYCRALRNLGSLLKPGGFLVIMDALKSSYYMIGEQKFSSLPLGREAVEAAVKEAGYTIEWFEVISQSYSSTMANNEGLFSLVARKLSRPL
smiles,measurement,setting,value
Cc1ccc(C2(COC(=O)C(C)C)CO2)c(OC(=O)C(C)C)c1 (centres undefined),outcome,[1],inactive
same,Potency,[2],inactive
CCN1CCN(Cc2ccc(-c3cc4c(NC(C)c5ccccc5)ncnc4[nH]3)cc2)CC1 (centres undefined),Potency,[3],12 µM (active)
same,Potency,[4],inactive
same,Potency,[1],2.91 µM (active)
same,Potency,[5],8.2 µM (active)
same,Potency,[2],3.55 µM (active)
COc1ccc(Cl)cc1[C@@]1(F)C(=O)Nc2cc(C(F)(F)F)ccc21,Potency,[3],23.9 µM (active)
same,Potency,[4],6.01 µM (active)
same,max response,[6],-2.43% (inactive)
same,Potency,[7],inactive
C=C1/C(=C/C=C2\CCC[C@]3(C)[C@@H]([C@H](C)/C=C/C(=O)C4CC4)CC[C@@H]23)C[C@@H](O)C[C@@H]1O,Potency,[8],inactive
same,outcome,[1],inactive
same,Potency,[7],inactive
same,Potency,[2],inactive
O=C(Nc1ccc(F)cc1)N1CCc2ccccc2C1c1ccc(C(F)(F)F)cc1 (centres undefined),Potency,[8],20.6 µM (active)
same,Potency,[9],inactive
same,Potency,[3],9.52 µM (active)
same,Potency,[4],5.35 µM (active)
same,Potency,[1],14.6 µM (active)
same,Potency,[7],inactive
CC(C)N(CCCNC(=O)Nc1ccc(C(C)(C)C)cc1)C[C@H]1O[C@@H](n2cc(Br)c3c(N)ncnc32)[C@H](O)[C@@H]1O,Potency,[8],inactive
same,Potency,[9],inactive
same,Potency,[3],15.1 µM (active)
same,activity,[10],-65.3%
same,Potency,[11],21.5 µM (active)
same,activity,[12],-73.5%
same,activity,[13],-94.2%
same,Z-AUC,[14],0.222 (inactive)
same,Z-AUC,[14]; measured here: PEO1 parental Z-AUC,0.00626
same,Z-AUC,[14]; measured here: PEO4 Z-AUC,-0.104
same,max response,[6],-23.7% (inactive)
same,max response,[1],-3.75% (inactive)
same,Potency,[7],inactive
same,Potency,[2],inactive
C/C=C(/COC(=O)/C(C)=C/C)C(=O)OC/C=C/c1ccc(OC)cc1,Potency,[9],inactive
same,outcome,[1],inactive
same,Potency,[7],inactive
same,Potency,[2],inactive
CC1CCC2C(=CCC(O)C2(C)C)C1(C)Cc1c(O)cc(CO)c(C=O)c1O (centres undefined),Potency,[15],27.3 µM (active)
same,outcome,[1],inactive
same,Potency,[7],inactive
same,Potency,[2],inactive
C=C(C)[C@@H]1CC[C@]2(C(=O)O)CC[C@]3(C)C(CCC4[C@@]5(C)C[C@@H](O)[C@H](O)C(C)(C)C5CC[C@]43C)C12 (some centres undefined),Potency,[8],inactive
same,max response,[1],-24.1% (inactive)
same,Potency,[7],inactive
CC/C(=C(\c1ccc(O)cc1)c1ccc(OCCNC)cc1)c1ccccc1,Potency,[9],inactive
same,outcome,[6],inactive
same,outcome,[1],inactive
same,Potency,[7],inactive
same,Potency,[2],inactive
Cc1ccccc1C(=O)Nc1ccc(C(=O)N2CCC[C@@H](O)c3cc(Cl)ccc32)c(C)c1,Potency,[9],inactive
same,Potency,[4],12 µM (active)
same,max response,[1],-22.4% (inactive)
same,Potency,[7],inactive
O=C(c1ccc(F)c(F)c1Nc1ccc(I)cc1F)N1CC(O)(C2CCCCN2)C1 (centres undefined),Potency,[8],18.4 µM (active)
same,Potency,[9],inactive
same,Potency,[1],23.1 µM (active)
same,Potency,[2],20 µM (active)
